# Only some compounds are listed: those with a hit (about 6.2% of all), similar ones and a draw of the others.
# KB-3-1 tox: KB-3-1 parental cell cytotoxicity; KB-3-1 viability, CellTiter-Glo ATP luminescence, 72 h; Potency, µM (highest dose often 46.1 µM), most hits filed as cytotoxic; hit rate 1.4% among 400,000; note: % is set by controls: 0 for no effect and ±100 for the full control effect; nearly all actives have a fitted effect of over 60% in size
#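 72 h, 37 °C compound treatment of KB-3-1 parental cells; CellTiter-Glo added, 10 min, luminescence read. Data corrected against DMSO-only plates and normalized before curve fitting.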
# KB-V1 MDR tox: KB-V1 MDR subline cytotoxicity | KB-V1 MDR cells viability, CellTiter-Glo, 72 h | Potency, µM (highest dose often 46.1 µM), actives largely listed as cytotoxic | hit rate 3.4% among 400,000; note: % is set by controls: 0 for no effect and ±100 for the full control effect; nearly all actives have a fitted effect of over 60% in size
#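 Potencies derive from concentration-effect curves fitted to normalized luminescence (CellTiter-Glo) of KB-V1 cells treated for 72 h at 37 degrees C in phenol-red-free DMEM containing 10% FBS.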
# ATXN2 expr inh: inhibitors of ATXN2 expression. AID 1745845. hit rate 0.72% among 360,000. HEK-293 ATXN2-luciferase reporter, luminescence, 24 h. Potency, µM (doses to about 57 µM), without a hit: top-dose activity change, negative = inhibition, usual class: inhibitors; note: % is set by controls: 0 for no effect and ±100 for the full control effect; nearly all actives have a fitted effect of over 55% in size
#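 ATXN2-luciferase reporter cells (luciferase flanked by upstream and downstream ATXN2 gene portions) were treated 24 h at 37 °C with compounds at up to 57 uM. SteadyGlo luminescence gave expression; GF-AFC fluorescence gave viability.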
# HT1080NT lethal: kills 2HG-producing HT-1080-NT fibrosarcoma cells; HT-1080-NT fibrosarcoma viability, CellTiter-Glo ATP luminescence, 48 h; Potency, µM (top dose mostly 46.1 µM), for inactives: at the highest dose activity, negative = less viability, usual class: cytotoxic; hit rate 1.6% among 360,000; AID 686970;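 note: NT is the 2HG producing partner of a matched IDH1 knockdown line; 0% = DMSO-treated cells and -100% = media-only wells without cells; nearly all actives have a fitted effect of over 55% in size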
#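 HT-1080-NT fibrosarcoma cells (2HG-overproducing), 750 cells/well in RPMI with 5% FBS, dosed after 2 h and incubated 48 h at 37C. CellTiter-Glo luminescence normalized to DMSO and no-cell wells; concentration-response curves fitted and classed.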
# ATXN viability: viability counter-screen for ATXN expression inhibitors; hit rate 0.49% among 400,000; S2 cells (HEK-293 line with an ATXN2-luciferase reporter) viability, CellTiter-Fluor protease fluorescence, 24 h; Potency, µM (highest dose often 56.7 µM), most hits filed as cytotoxic; AID 651635; note: nearly all actives have a fitted effect of over 40% in size
# HT1080 IDH1KD tx: HT-1080 IDH1 knockdown cell toxicity (counter line). Potency, µM (titrated, usually from 46.1 µM), without a hit: at the highest dose activity, negative = toxicity, hits mostly cytotoxic. HT-1080 IDH1 knockdown viability, ATP luminescence, 48 h. AID 686971. hit rate 2% among 360,000;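 note: 0% = DMSO wells and -100% = cell-free medium wells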
#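 Luminescent ATP read-out (CellTiter-Glo, 10 min at room temperature) after 48 h compound exposure at 37 °C gave viability of IDH1-knockdown HT-1080 cells. Activity was normalised to DMSO and cell-free wells, then fitted as concentration-response curves.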
# * marks the source's active call; other numbers are inactive results; i = inactive; ? = inconclusive; . = no result shown; [ ] = remark or other dose. Calls come from the whole dose curve; as a rule, active = well fitted curve in the direction sought with a large enough effect; inconclusive = small, poorly fitted or top-dose-only effect, or another doubt; inactive = no such curve, though single readings can be large; an effect the other way counts as inactive or inconclusive. Potency is the fitted concentration of half-maximal effect.
SMILES,KB-3-1 tox,KB-V1 MDR tox,ATXN2 expr inh,HT1080NT lethal,ATXN viability,HT1080 IDH1KD tx
CCc1ccc2nc(N(CCCN(C)C)C(=O)c3ccc(C(=O)c4ccccc4)cc3)sc2c1,23µM*,i,?,?,?,?
Cc1ccc2nc(SCC(=O)Nc3cccc([N+](=O)[O-])c3)[nH]c2c1,i,15µM*,-15%,-16%,i,?
COc1cc2c(c(OC)c1)C(c1cccc(F)c1F)CC(=O)N2 (centres undefined),i,i,2%,.,i,.
COc1ccc(NC(=O)Cc2coc3cc(C)ccc23)cc1S(=O)(=O)N1CCOCC1,i,18µM*,17%,2%,i,8%
CCOC(=O)c1c(C)oc2nc(C)nc(N3CCN(c4cc(Cl)ccc4C)CC3)c12,i,?,-8%,.,i,.
CCSc1nc2c(c(=O)[nH]c(=O)n2C)n1CC(O)COc1ccccc1C (centres undefined),i,18µM*,-2%,-15%,i,-11%
Cc1cc(C)nc(-n2nc(C)c3c2NC(=O)CC3c2cc(F)ccc2F)n1 (centres undefined),i,i,-10%,.,i,.
CC(=O)Oc1ccc2ccccc2c1C(NC(=O)Cc1ccccc1)c1ccc(Cl)cc1 (centres undefined),?,?,?,?,?,18µM*
CCOc1ccc(NC(=O)Nc2cc(C(C)C)c(O)cc2C)cc1,i,i,-8%,-12%,i,0%
CCCCCCCCCCCCCC(=O)N[C@H](CO)[C@H](O)c1ccc([N+](=O)[O-])cc1,.,.,10%,.,.,.
CC(C)n1ncc2c(C(=O)Nc3cccc(S(=O)(=O)N(C)C)c3)cc(C3CC3)nc21,?,8.2µM*,-12%,-2%,i,-3%
O=C(/C(=C/O)N=Nc1ccccc1)c1ccncc1,i,i,-4%,?,i,2%[9.24 µM]
Cn1c(=S)c2[nH]c(SCc3cccnc3)nc2n(C)c1=O,i,16µM*,2%,9%,i,-1%
COc1cccc(CNc2ncnc3onc(C)c23)c1,21µM*,i,-21%,.,i,.
COc1ccc2[nH]c3c4c(ccc3c2c1)C(=O)C=CC4=O,9.2µM*,i,3.5µM*,13µM*,6.3µM*,16µM*
CC(C)C1(C)NC(c2ccc3c(c2)OCO3)=CC(c2ccccc2O)N1 (centres undefined),i,i,.,.,.,.
CN(C)CCCN=c1c2ccccc2n(C)c2[nH]c(=O)n(C)c(=O)c12,.,.,17µM*,.,.,.
COc1ccc(-n2c(C)cc(C3=NNC(=NC4CC4)SC3)c2C)cc1,?,?,7%,23µM*,i,21µM*
Cc1ccc2[nH]c(C(=O)N/N=C/c3ccccc3C(=O)O)c(-c3ccccc3)c2c1,i,i,-2%,?,i,-26%
O=C1c2cc3ccccc3c(-c3ccccc3)c2C(=O)N1c1ccccn1,i,13µM*,-2%,2%,i,1%
CCOC(=O)c1c(NC(=O)Cc2ccccc2)sc2c1CCN(CC)C2,i,i,-13%,5%,i,-21%
CCc1nc2nc(C)c(NS(=O)(=O)c3ccc(C)cc3)c(=O)n2[nH]1,i,i,7%,.,i,.
Cc1cnc(NC(=O)C2CC(=O)N(c3ccc4c(c3)OCCO4)C2)s1 (centres undefined),i,15µM*,0%,0%,i,-16%
Cc1nnc(N2CCC(C(=O)NC3CCCCC3)CC2)c2nn(-c3ccc(Cl)cc3)c(C)c12,i,i,3%,.,i,.
Cc1ccc(-c2noc(CCC(=O)NCCN3CCN(Cc4ccccc4)CC3)n2)cc1,?,16µM*,-24%,-10%,i,-9%
SMILES,KB-3-1 tox,KB-V1 MDR tox,ATXN2 expr inh,HT1080NT lethal,ATXN viability,HT1080 IDH1KD tx
Cc1ccnc(NC(=O)c2cc3ccccc3o2)c1,?,?,?,?,i,?
CCN(CC)S(=O)(=O)c1ccc(Oc2ccccc2OC)cc1,i,i,6%,-4%,i,-21%
COc1ccc(CCNC(=O)C2CCN(S(=O)(=O)N3CCOCC3)CC2)cc1OC,i,i,2%,-3%[9.24 µM],i,3%
Cc1cccc(N2CCN(C(=O)c3ccc4nc(N5CCC(C)CC5)sc4c3)CC2)c1C,?,?,42%,.,i,.
CCn1cc(/C=C/C(=O)NCc2c(C)nn(C)c2C)cn1,i,i,-2%,1%,i,1%
CC(=O)NC1CCCc2c1cnn2-c1ccc(C(C)(C)C)cc1 (centres undefined),i,i,-12%,-1%,i,-3%
CC(NC(=O)c1cc(-c2ccc3c(c2)OCO3)nc2ccccc12)C(C)(C)C (centres undefined),i,16µM*,2%,-2%,i,-5%
COc1ccc([C@H]2CC(=O)C=C(c3cc(Cl)ccc3C)C2)cc1,i,i,9%,-14%,i,-10%
O=C(Cn1cnc2c(nc3n2CCCCC3)c1=O)Nc1ccc(F)cc1,i,i,8%,.,i,.
Cn1c(=NC(=O)C2=NNC(=O)CC2)sc2ccccc21,3.3µM*,1.5µM*,13%,22%,i,28%
CCc1cc2cc3c(cc2nc1SCC(=O)N1CCN(C(=O)c2ccco2)CC1)OCO3,i,?,-13%,-7%,i,-14%
COc1cccc(C(=O)N(Cc2cc3cc4c(cc3nc2N(C)C)OCO4)CC2CCCO2)c1 (centres undefined),.,.,.,.,i,.
CCc1ccc(NCc2cc3cc4c(cc3n(CC(=O)Nc3ccccc3OC)c2=O)OCCO4)cc1,i,i,12%,.,i,.
CN(C)CCNC(=O)c1cccc(-c2cnc3c(NC=O)cc(-c4ccc(S(C)(=O)=O)cc4)cn23)c1,i,i,7%,5%,i,2%
O=C(CCl)N(c1ccccc1)C1CCCCC1,i,?,?,5.2µM*,?,3.3µM*
CC1CCCN(S(=O)(=O)c2ccc([N+](=O)[O-])cc2)C1 (centres undefined),i,i,.,-1%,i,-1%
CCN1C(=O)/C(=C2\C=Cc3ccccc3N2CC)SC1=S,i,i,5%,5%,?,4%
CC1CCN(S(=O)(=O)c2cc(C(=O)N3CCN(c4cccc(Cl)c4)CC3)n(C)c2)CC1,16µM*,i,-4%,.,i,.
Cc1ccccc1OCc1nc2ccccc2c(=O)n1/N=C/c1cn[nH]c1-c1ccc(Br)cc1,?,7.3µM*,-15%,-3%,i,-3%
Cc1ccc2c(c1)c1c3n2CCN(C(=O)C2CC2)C3CCC1 (centres undefined),i,i,5%,-2%,i,8%
